The record followed here is PubChem BioAssay AID1619 (SRMLSC, 2009).

Screen size: about 220,000 compounds; about 830 (0.38%) were called active. Only a sample is shown. Potency and affinity values are given separately. A number with no mark means an inactive call.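 Rule for the calls: active = compound inhibiting the enzyme by more than half at any dose during confirmatory dose-response retesting; inconclusive = strong single-dose inhibitors picked by rank but not retested; inactive = the rest.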

This assay deals with Leucine aminopeptidase (Plasmodium falciparum (isolate 3D7)) (UniProt Q8IL11). The experiment in a line: P. falciparum M17LAP inhibitors, primary screen, biochemical, fluorogenic H-Leu-NHMec substrate, 1536-well (AID 1619).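 Note: plate controls were full reaction with DMSO carrier for no effect and no enzyme background for full effect.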 Particulars: recombinant M17LAP, H-Leu-NHMec fluorogenic kinetic assay; at 30 µM; stronger effect = higher value.
Chain of Leucine aminopeptidase (Plasmodium falciparum (isolate 3D7)) (Q8IL11 whole entry, looked up): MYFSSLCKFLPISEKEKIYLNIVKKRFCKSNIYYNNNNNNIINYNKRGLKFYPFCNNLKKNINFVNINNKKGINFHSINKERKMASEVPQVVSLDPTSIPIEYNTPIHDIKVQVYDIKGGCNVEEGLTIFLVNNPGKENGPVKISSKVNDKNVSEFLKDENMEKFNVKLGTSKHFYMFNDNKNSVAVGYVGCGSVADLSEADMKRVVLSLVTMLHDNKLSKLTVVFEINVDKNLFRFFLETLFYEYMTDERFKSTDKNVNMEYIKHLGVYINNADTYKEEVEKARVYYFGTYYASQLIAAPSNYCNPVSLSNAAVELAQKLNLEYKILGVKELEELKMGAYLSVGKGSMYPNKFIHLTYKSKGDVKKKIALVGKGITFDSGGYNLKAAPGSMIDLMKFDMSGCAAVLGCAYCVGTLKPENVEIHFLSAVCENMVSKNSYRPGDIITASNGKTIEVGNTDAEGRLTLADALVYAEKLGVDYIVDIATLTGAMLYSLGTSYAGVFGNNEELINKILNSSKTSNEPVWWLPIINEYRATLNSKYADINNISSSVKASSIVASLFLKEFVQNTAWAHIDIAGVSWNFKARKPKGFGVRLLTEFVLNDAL
By inhibition is commonly meant the drop in the measured response relative to a control, in per cent. For the molecule `Cc1nn(-c2ccc(Cl)c(Cl)c2Cl)c(=O)c2ccccc12`, the inhibition is -4.32%.

In the case of `N#CC(C#N)=Cc1ccc(OC(=O)c2ccccn2)cc1`, the inhibition was 15.9%. On to `COc1cc2c(cc1OC)C1(Nc3c-2c(-c2ccccc2)nn3-c2ccccc2)C(=O)Nc2ccccc21` (stereo not given), for which the inhibition was 0.95%.

On to `O=C(COC(=O)c1cnccn1)Nc1ccc2c(c1)OCO2`, for which the inhibition was 13.5%. `CCOc1ccc(CCNC(=O)CN(C)S(=O)(=O)c2ccc3c(c2)CCC(=O)N3)cc1OCC`: the inhibition was -8.18%. The value for `COC(=O)CN(Cc1ccccc1)S(=O)(=O)c1ccc(OC)c(OC)c1` was -2.5%; that for `O=S(=O)(c1cccs1)N1CCN(c2ncccn2)CC1` was -7.79%.

As for `COc1ccc(C(=O)Nc2ccccc2N2CCOCC2)cc1[N+](=O)[O-]`, the inhibition is 7.12%. In the case of `CCOC(=O)c1c(-c2cccs2)csc1NC(C)=O`, the inhibition is -14.7%. The value for `CCOC(=O)c1c(-c2cccs2)csc1NC(=O)CC(C)C` was 7.23%. Take `Cc1ccc(OCCCN2C(=O)C(=O)c3cccc(C)c32)cc1`: the inhibition was 13.8%. `COc1ccc(C2NC(=S)N3C(c4ccc(OC)cc4)NC(=S)N23)cc1` (stereo not given): the inhibition is 34.8%. As to `OC1NC(=S)N(c2ccccc2)C1O` (stereo not given), the inhibition is 8.92%. With `COc1cccc(CC(NC(C)=O)C(=O)NC2CCN(c3nnnn3-c3ccccc3)CC2)c1` (stereo not given) the figure was 5.55%; with `CN(CCC#N)CC(=O)Nc1ccc(NC(=O)CN(C)CCC#N)cc1`, -4.87%; with `NC(=O)c1ccc(-c2ccccc2F)cc1`, 6.07%.

As to `O=S1(=O)N=C(Nc2ccc(O)c(CN3CCCCC3)c2)c2ccccc21`, the inhibition is 18.9%. Take `CCOC(=O)c1c(NC(=O)CSc2nnc(C)s2)sc2c1CCCCC2`: the inhibition was -4.03%.

`COC(=O)c1c(NC(=O)CSc2nnc(C)c(=O)[nH]2)sc(C)c1C`: the inhibition is 21.5%. In the case of `Cc1nnc(SCC(=O)Nc2sc3c(c2C(N)=O)CCCC3)[nH]c1=O`, the inhibition was 49.5%. Take `CCOC(=O)c1c(NC(=O)CSc2nnc(C)c(=O)[nH]2)sc(C)c1C`: the inhibition was 11.9%. For the molecule `Cc1ccc(C(=O)c2cn[nH]c2-c2ccccc2O)cc1`, the inhibition was 44.9%. Turning to `CCOC(=O)C1(C(=O)OCC)C(c2ccccc2)CC(O)N1C(C)=O` (stereo not given), the inhibition was 1.54%. On to `NC(=O)c1ccc(NC(=O)c2ccccc2S(=O)(=O)c2ccccc2[N+](=O)[O-])cc1`, for which the inhibition was 9.64%. The value for `O=C(O)CC/C(=N\NC(=O)c1ccccc1)c1cccs1` was 18.4%; that for `COC(=O)N/N=C(\CCC(=O)O)c1cccs1` was 6.69%. `Brc1ccc(/C=N/Nc2ncnc3c2cnn3Cc2ccccc2)cc1`: the inhibition is -4.47%. As to `O=C(CSc1ccccc1)Nc1ccccc1C(=O)O`, the inhibition is 18.8%. The value for `CC(C)c1ccc(C(=O)CSc2n[nH]c(-c3ccncc3)n2)cc1` was 6.54%; that for `NC(=O)SCC(=O)Nc1ccccc1C(=O)O` was 9.51%; that for `COc1ccccc1NC(=O)CSc1nc(N)cc(N)n1` was 10.8%.

As to `Nc1nc(SCC(=O)Nc2ccc([N+](=O)[O-])cc2Br)n[nH]1`, the inhibition was 10.2%.

As to `CC(C)c1nc(SCC(=O)Nc2ccc([N+](=O)[O-])cc2Br)n[nH]1`, the inhibition is 6%. Consider `COc1ccccc1NC(=O)CSc1ncn(-c2ccccc2)n1`, for which the inhibition is 5.61%.

As for `Cc1nnc(SCC(=O)c2ccc(C(C)C)cc2)s1`, the inhibition is -0.89%.

For `Cc1cc(C)cc(N2C(=O)CC(N(C(=O)c3ccco3)c3cc(C)cc(C)c3)C2=O)c1` (stereo not given), the inhibition is 3.47%. In the case of `CC(C)c1ccc(Nc2ncccc2C(=O)O)cc1`, the inhibition was 13.8%. For `CC1CN(Cc2ccc(C#N)cc2Cl)CC(C)O1` (stereo not given), the inhibition is -2.17%. Turning to `C/C(CCN1CCc2nc(-c3ccccc3)c(-c3ccccc3)cc2C1)=N\O[C@H](C)c1cn([C@H](CO)Cc2ccccc2)nn1`, the inhibition is 12.6%.

Regarding `Cc1oc(C)c(C(N)=O)c1C(N)=O`, the inhibition was -4.4%. Turning to `Nc1nc(SCC(=O)Nc2ncc(C(F)(F)F)cc2Cl)n[nH]1`, the inhibition is 1.49%. In the case of `COc1ccccc1N1CCN(C(=O)CSc2nc(N)cc(=O)[nH]2)CC1`, the inhibition was -20.8%. Regarding `O=C(CSc1ncccn1)Nc1ccc(S(=O)(=O)N2CCCCC2)cc1`, the inhibition was -1.15%. For `COc1ccccc1N1CCN(C(=O)CSc2nc(C)cc(=O)[nH]2)CC1`, the inhibition was 12.1%. In the case of `COc1ccc(NC(=O)CSc2nc(O)cc(=O)[nH]2)c(OC)c1`, the inhibition is 14.7%. The value for `Cc1cc(C)nc(SCC(=O)Nc2ccc(S(=O)(=O)N3CCCCC3)cc2)n1` was -1.67%; that for `O=C(CSc1ncccn1)Nc1ncc(C(F)(F)F)cc1Cl` was -4.61%. `COc1ccccc1NC(=O)CSc1nccc(=O)[nH]1`: the inhibition is 28.1%. Turning to `CC1=C(C(=O)OCc2ccccc2)C(c2ccoc2)C(C#N)=C(N)O1` (stereo not given), the inhibition was 5.93%. Consider `CC(NC(=O)C(=O)N/N=C\c1ccc([N+](=O)[O-])cc1)c1ccccc1` (stereo not given), for which the inhibition is 9.58%.

As to `CCOC(=O)/C(=C\c1cccnc1)C(=O)c1cc(C(C)=O)c(Nc2ccccc2)s1`, the inhibition was -7.24%. For `Cc1ccc(NC(=O)COC(=O)Cc2csc(-c3ccc(Cl)cc3)n2)cc1C`, the inhibition is 5.09%.

On to `CCOC(=O)N1CCC(N(C(=O)Nc2cccc(OC)c2)C(C)CC)CC1` (stereo not given), for which the inhibition was 7.02%. On to `CCN(CC)CCN1C(=O)C(=O)/C(=C(/O)c2ccncc2)C1c1ccccc1` (stereo not given), for which the inhibition was 45.4%. As for `CC1CCN(S(=O)(=O)c2ccc(NC(=O)Cc3ccccc3)cc2)CC1`, the inhibition is 2.2%.

On to `CCC1CCCCN1S(=O)(=O)c1ccc(NC(=O)CSc2ncccc2C(=O)O)cc1` (stereo not given), for which the inhibition was -3.83%.

Consider `Nc1cc(=O)[nH]c(SCC(=O)Nc2nnc(-c3ccccc3)s2)n1`, for which the inhibition is 34.9%.

For `O=C(CSc1nc(-c2ccccc2)c(-c2ccccc2)o1)Nc1nnc(-c2ccccc2)s1`, the inhibition is 5.34%. Consider `CC(=O)N1c2ccccc2C(=O)C1N1CCCCC1` (stereo not given), for which the inhibition is 7.9%. As for `CCn1c(SCC(=O)c2[nH]c(C)c(C(C)=O)c2C)nnc1-c1cccs1`, the inhibition is 12.2%.

As for `CC(C)CCNC(=O)C1CC(c2cccc([N+](=O)[O-])c2)=NO1` (stereo not given), the inhibition is 3.11%. Consider `O=C(CC12CC3CC(C1)CC(CC(=O)N1CCCC1)(C3)C2)N1CCCC1`, for which the inhibition is 1.98%. Take `NC(=O)CC[C@H](NC(=O)c1ccc(F)cc1)C(=O)OCC(=O)Nc1ccc(N2CCOCC2)cc1`: the inhibition is -1.82%. `C=C(C)c1cccc(C(C)(C)NC(=O)NCc2ccncc2)c1`: the inhibition was 5.4%. In the case of `Fc1ccccc1-c1[nH]ncc1-c1nnnn1-c1ccccc1`, the inhibition is 6.84%. The value for `COc1ccc(N2CCN(c3oc(-c4ccccc4OC)nc3C#N)CC2)cc1` was 0.71%.

In the case of `CCOC(=O)N1CCN(c2cc(C)c(C(C)=O)cc2F)CC1`, the inhibition is 14.4%. `O=C(CN1C(=O)C2C3CC(C(Br)C3Br)C2C1=O)N1CCN(Cc2ccccc2)CC1` (stereo not given): the inhibition is -4.45%. As to `O=C(CN1C(=O)C2C3c4ccccc4C(c4ccccc43)C2C1=O)N1CCOCC1` (stereo not given), the inhibition is 4.26%. With `CCCCOCCCNC(=O)CC(C)c1ccccc1` (stereo not given), the inhibition is 1.77%. Take `CCOC(=O)N1CCN(C(=O)c2ccc3c(=O)n(Cc4ccc(Cl)cc4)c(=S)[nH]c3c2)CC1`: the inhibition was -6.9%.

Turning to `CCCCn1c(=S)[nH]c2c(oc3ccc(Cl)cc32)c1=O`, the inhibition is 21.5%. As for `O=C(COC(=O)/C=C/c1ccc(Cl)cc1Cl)NCCC1=CCCCC1`, the inhibition was 3.27%.

Consider `O=c1cc(CSc2nnc(Nc3ccccc3)s2)nc2sccn12`, for which the inhibition was 24.3%.

For `Cc1ccccc1Nc1nnc(SCc2cc(=O)n3ccsc3n2)s1`, the inhibition was 28.1%. With `C/C(=C\C(=O)O)C12CC3CC(CC(C3)C1)C2`, the inhibition is 11.6%. With `COc1ccc(NC(=O)/C=C/c2c(Cl)nc3ccccn23)cc1` the figure was -6.42%; with `COC(=O)[C@H](C)NC(=O)Nc1ccc(Oc2ccccc2)cc1`, -1.77%. Turning to `CCC(C)[C@H](NC(=O)Nc1ccc(S(N)(=O)=O)cc1)C(=O)O` (stereo not given in full), the inhibition is 4.8%. For the molecule `CCc1ccccc1NC(=O)N[C@H](C(=O)O)C(C)CC` (stereo not given in full), the inhibition was 23.6%. `CC(C)C[C@H](NC(=O)Nc1ccc(Oc2ccccc2)cc1)C(=O)O`: the inhibition is 38.9%. Turning to `CCc1c(C)sc2nc3c(C(=O)N4CCOCC4)cc(C(=O)c4ccccc4O)cn3c(=O)c12`, the inhibition is 5.44%.

As for `Cc1noc(C)c1C1(O)CCCCCCCCCCC1`, the inhibition is 0.02%. For `CSc1nc2ccccc2s1`, the inhibition is 13.1%. The value for `CCC1CSC(Nc2ccc(C(=O)/C=C/c3ccc(Br)cc3)cc2)=N1` (stereo not given) was 15.6%; that for `CSc1ncc(Cl)c(C(=O)Nc2nnc(SC/C=C/c3ccccc3)s2)n1` was 29.5%. The value for `C=CCSc1nnc(NC(=O)c2ccc(Cl)nc2)s1` was 9.37%. Turning to `CSc1ncc(Cl)c(C(=O)Nc2nnc(SC)s2)n1`, the inhibition was 13.3%. Consider `CCSc1ncc(Cl)c(C(=O)Nc2ccccc2)n1`, for which the inhibition was -6.07%.

Consider `O=C(CCn1cnc2ccccc21)N/N=C/c1ccccc1O`, for which the inhibition was -4.46%.

For `CCOC(=O)CSc1nc(C(C)(C)C)nc2ccccc12`, the inhibition was -0.8%. In the case of `Cc1cc(C)c2c(=O)n(CC(=O)Nc3cccc(F)c3)sc2n1`, the inhibition was -3.07%. The value for `CC1(C(=O)Nc2nnc(SCc3ccccc3)s2)Cc2ccccc2C(=O)O1` (stereo not given) was 45.4%; that for `CC1(C(=O)Nc2nnc(C(C)(C)C)s2)Cc2ccccc2C(=O)O1` (stereo not given) was 48.3%.

For the molecule `Cc1ccc(-c2noc(CNCCCN(C)C)n2)cc1`, the inhibition was 2.07%.
